Bioassay records (PubChem BioAssay)
Hsp70 activator: Hsp70 transcriptional activation, primary screen; HeLa Hsp70 promoter luciferase reporter, luminescence; scaled: vehicle 0, proteasome-inhibitor control 100%; activation, % at 10 µM; 200,000 tested, 0.04% active; AID 1203;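 active = activation above the mean across all tested compounds plus 3 SD, cutoff set per campaign, cut at about 5.5% in these data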;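 also: 100% = MG132 at 30 µM as the positive control and 0% = DMSO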
NF-kB expr up: NF-kB expression increase, human neuronal cells. fold change at 12.5 µM. NF-kB reporter expression; hits give high values. 190,000 tested, 1.6% active; in the data active = fold change above about 3.3
APP 5'UTR act: APP 5'UTR luciferase reporter activation | SH-SY5Y APP 5'UTR luciferase reporter, luminescence; zero percent = DMSO vehicle wells | 190,000 tested, 1% active | AID 1276 | activation, % at 2 µM;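 active = activation above a set limit, based on mean plus 3 SD of controls, cut at about 140% in these data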
Wee1 degr inh: inhibitors of human Wee1 degradation; P30291; HeLa Luc-Wee1K328M stability, luciferase luminescence; 100% = proteasome inhibitor MG132 effect; 220,000 tested, 1.2% active; reporter increase, % at 5 µM;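 active = activation above the mean of all tested compounds plus 3 SD, set per screening run, cut at about 8.8% in these data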;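 also: cells exposed to compound for 20 h before luminescence read; 0% = DMSO alone and 100% = MG132 at 30 µM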
Target sequence (P30291 whole entry K328M): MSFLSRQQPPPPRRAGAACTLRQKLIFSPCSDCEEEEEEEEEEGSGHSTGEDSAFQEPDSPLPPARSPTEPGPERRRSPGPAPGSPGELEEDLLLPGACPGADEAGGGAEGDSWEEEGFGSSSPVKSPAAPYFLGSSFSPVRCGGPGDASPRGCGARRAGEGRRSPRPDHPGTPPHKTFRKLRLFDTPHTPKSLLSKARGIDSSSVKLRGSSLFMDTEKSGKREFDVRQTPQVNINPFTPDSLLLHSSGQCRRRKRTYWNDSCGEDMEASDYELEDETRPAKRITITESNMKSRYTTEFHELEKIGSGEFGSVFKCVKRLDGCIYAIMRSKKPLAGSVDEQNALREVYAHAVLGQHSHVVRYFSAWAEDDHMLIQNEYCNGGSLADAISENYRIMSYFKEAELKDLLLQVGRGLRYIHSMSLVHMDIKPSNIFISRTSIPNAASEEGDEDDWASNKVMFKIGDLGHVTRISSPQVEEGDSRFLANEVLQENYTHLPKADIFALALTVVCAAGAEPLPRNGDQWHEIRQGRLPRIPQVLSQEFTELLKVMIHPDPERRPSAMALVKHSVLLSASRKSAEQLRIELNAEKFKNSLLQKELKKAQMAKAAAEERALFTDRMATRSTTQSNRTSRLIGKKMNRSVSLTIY
STAT1 act: STAT1 signaling activation; activation (% of control), % at 5.5 µM; 200,000 tested, 2.6% active; NIH 3T3 STAT1-luciferase reporter, IFN-gamma, luminescence; 100% = IFN-gamma alone, no compound;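 active = activation above the screen-wide mean activation plus 3 SD, cut at about 130% in these data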;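 also: raw ratio to IFN-gamma control signal so 100% means no change and 0% no light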
APP transl inh: APP translation inhibition. SH-SY5Y APP 5'UTR-luciferase reporter, luminescence. inhibition, % at 2 µM. 190,000 tested, 0.82% active. AID 1285;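 active = inhibition above a set limit, derived from the sample mean plus 3 SD, cut at about 45% in these data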
* marks the source's active call; other numbers are inactive results; / = no result given. Rows were chosen to be rich in hits. Some 4.8% of all compounds tested hit in one or more screens of this group.

SMILES | Hsp70 activator | NF-kB expr up | APP 5'UTR act | Wee1 degr inh | STAT1 act | APP transl inh
CC(=O)c1c(C)[nH]c(C(=O)NCCc2ccccc2)c1C | 0 | 3.4* | 131 | 2 | 149* | -131
COc1cc(/C=N/Nc2snc(SC)c2C#N)ccc1O | 0 | 1.2 | -83 | 4 | 91 | 83*
COc1ccc(/C=N/NC(=O)c2cccnc2)cc1COc1ccc(NC(C)=O)cc1 | / | / | / | -1 | / | /
CSc1ccc(Cn2nnc(C(=O)NCc3ccccc3)c2N)cc1 | 0 | 1 | 16 | -1 | 98 | -16
COc1cc(OC)cc(C(=O)Oc2ccc(/C=N/Nc3nc4ccccc4s3)cc2OC)c1 | 0 | 1.7 | 115 | 5 | 121 | -115
CN(C)CCCNS(=O)(=O)c1ccc(N2CCC(c3ccc(Cl)cc3)=N2)cc1 | 0 | 2 | -3 | 0 | 100 | 3
COc1ccc(/C=N/n2c(-c3cccs3)n[nH]c2=S)cc1 | 0 | 5.2* | 8 | -3 | 107 | -8
COc1ccc(C2=Nn3c(nnc3-c3ccco3)SC2)cc1 | 0 | 4.8* | -11 | 1 | 105 | 11
N#Cc1ncc(-c2ccc3c(c2)OCCOCCOCCOCCOCCO3)nc1C#N | 0 | 6.7* | -21 | -3 | 87 | 21
C/C=C/c1ccc(OCC(=O)Nc2ccc(C(N)=O)cc2)c(OC)c1 | 0 | 1 | 4 | -2 | 111 | -4
CCN(CC)CCNC(=O)c1ccccn1 | 0 | 1.1 | 1 | 16* | 100 | -1
Cc1cc(N)n2ncc(-c3cccc(Br)c3)c2n1 | 0 | 2.1 | 96 | 5 | 142* | -96
COc1ccc(C(=O)C(CN2CCOCC2)c2ccccc2)cc1F (centres undefined) | 0 | 0.44 | -62 | 4 | 79 | 62*
CC(=O)Nc1ccc2c(c1)CCCC2 | / | / | / | 0 | / | /
COc1cccc(CN2CCN(Cc3nc4c(s3)CCCC4)CC2CCO)c1 (centres undefined) | 0 | 0.81 | 26 | 10* | 94 | -26
N/C(=N/OC(=O)c1ccccc1Cl)c1nonc1N | 0 | 4.9* | 19 | 0 | 110 | -19
COC(OC)c1ccnc(-c2ccc(OC(=O)c3ccccc3)cc2)n1 | 0 | 1 | -12 | -1 | 115 | 12
Cc1ccc(-c2ccc(C(=O)O)c(C)n2)cc1 | 0 | 1.2 | 15 | -1 | 103 | -15
CCN(CC)c1ccc(C(=O)n2cnc3ccccc32)cc1 | 0 | 3.1 | 24 | 0 | 130* | -24
O=c1[nH]c(N/N=C\c2ccc(F)cc2)nc2ccccc12 | 0 | 4.1* | 189* | 2 | 150* | -189
N#CCCN(C(=O)COC(=O)c1cccc(S(=O)(=O)Nc2ccc([N+](=O)[O-])cc2)c1)c1ccccc1 | 0 | 0.89 | -12 | -1 | 92 | 12
CCN(CC)S(=O)(=O)c1cccc(-c2nnc(SCC(N)=O)n2N)c1 | / | / | / | -3 | / | /
O=C(Nc1ccc2c(c1)CCC2)c1cnccn1 | 0 | 2.6 | 105 | 3 | 143* | -105
CNC(=O)CS(=O)CC(=O)Nc1cc(OCCOC)c(Cl)cc1Cl (centres undefined) | 0 | 1.2 | -12 | 8.9* | 101 | 12
O=c1c(-c2cc3ccccc3o2)[n+]([O-])c2ccccc2n1OCc1ccccn1 | 0 | 2.1 | 10 | 3 | 142* | -10
SMILES | Hsp70 activator | NF-kB expr up | APP 5'UTR act | Wee1 degr inh | STAT1 act | APP transl inh
Cc1ccc(NC(=O)c2ccc(CSc3ccccn3)cc2)c(O)c1 | / | / | / | -1 | / | /
Cc1ccc(NC(=O)ON=C2CCCC2)cc1 | 0 | 1.1 | 38 | -3 | 130* | -38
O=C(Nc1nnc(-c2cccs2)s1)c1cccc(F)c1 | 0 | 2.4 | 93 | -3 | 134* | -93
COc1cccc2cc(C(N)=O)oc12 | 0 | 1.2 | -32 | 5 | 111 | 32
Cc1ccc2c(c1)NC(=O)C(CC(=O)NCc1cccnc1)O2 (centres undefined) | 0 | 0.93 | 15 | 1 | 104 | -15
Cc1ccc2nc(CSc3nc(C)cc(C)c3C#N)[nH]c2c1 | 0 | 2.9 | 205* | 5 | 125 | -205
